Data taken from PubChem BioAssay AID1159580 (chemical genetic matrix, 2015).
Among all 5,500 compounds or so, about 2,000 (36%) were called active. Inconclusive results (about 18%) are left out. No stated cut-off is given here; in the data, active means normalized growth mostly below about 0.91 (no sharp cut-off); inconclusive means no clear call, values can overlap the other calls; inactive means mostly above about 0.92. The list shows a part of the results.

Experiment: chemical genetic growth profiling, strain panel (AID 1159580);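 further: tested at 20 µM; growth read once vehicle control cultures reached saturation at 30 °C; 1 = growth at the plate median or of vehicle wells; lower values mean less growth of the strain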
Settings: S. cerevisiae deletion strains, growth OD

Measured: normalized growth

Cc1ccc(N=CN(C)C=Nc2ccc(C)cc2C)c(C)c1
inactive: locus YAL021C, strain ccr4, active compounds read low 0.944 | locus YAL026C, strain drs2, active compounds read low 0.962 | locus YAL030W, strain snc1, active compounds read low 0.984 | locus YBL061C, strain skt5, active compounds read low 0.986 | locus YBR009C, strain hhf1, active compounds read low 0.926 | locus YBR023C, strain chs3, active compounds read low 1 | locus YBR171W, strain sec66, active compounds read low 0.971 | locus YBR231C, strain swc5, active compounds read low 1 | locus YBR279W, strain paf1, active compounds read low 0.983 | locus YCL011C, strain gbp2, active compounds read low 0.965 | locus YCL016C, strain dcc1, active compounds read low 0.971 | locus YCL061C, strain MRC1, active compounds read low 0.952 | locus YCL069W, strain vba3, active compounds read low 0.979 | locus YCR088W, strain abp1, active compounds read low 0.99 | locus YDL005C, strain med2, active compounds read low 0.987 | locus YDL040C, strain nat1, active compounds read low 0.987 | locus YDR001C, strain nth1, active compounds read low 0.979 | locus YDR069C, strain doa4, active compounds read low 0.969 | locus YDR137W, strain rgp1, active compounds read low 0.981 | locus YDR159W, strain sac3, active compounds read low 0.974 | locus YDR195W, strain ref2 1.03 | locus YDR297W, strain sur2, active compounds read low 0.977 | locus YDR334W, strain swr1, active compounds read low 0.987 | locus YDR335W, strain msn5, active compounds read low 0.966 | locus YDR392W, strain spt3, active compounds read low 0.925 | locus YEL003W, strain gim4, active compounds read low 0.957 | locus YEL037C, strain rad23, active compounds read low 0.98 | locus YEL061C, strain CIN8 (second series), active compounds read low 0.986 | locus YER015W, strain faa2, active compounds read low 0.972 | locus YER016W, strain bim1, active compounds read low 0.975 | locus YER111C, strain swi4, active compounds read low 0.955 | locus YER155C, strain BEM2 (second series), active compounds read low 1.01 | locus YFR010W, strain ubp6, active compounds read low 0.987 | locus YGL167C, strain pmr1, active compounds read low 0.98 | locus YGL173C, strain kem1, active compounds read low 0.962 | locus YGL227W, strain vid30, active compounds read low 0.988 | locus YGL240W, strain doc1, active compounds read low 0.969 | locus YGL253W, strain hxk2, active compounds read low 0.979 | locus YHR013C, strain ard1, active compounds read low 0.943 | locus YHR027C, strain rpn1, active compounds read low 0.975 | locus YHR030C, strain SLT2, active compounds read low 0.999 | locus YHR079C, strain IRE1, active compounds read low 1.01 | locus YHR142W, strain chs7, active compounds read low 0.957 | locus YJL092W, strain hpr5, active compounds read low 0.978 | locus YJL095W, strain BCK1 (second series), active compounds read low 0.978 | locus YJL095W, strain BCK1, active compounds read low 0.962 | locus YJL115W, strain asf1, active compounds read low 0.966 | locus YJL129C, strain trk1, active compounds read low 0.976 | locus YJL154C, strain vps35, active compounds read low 0.987 | locus YJL164C, strain tpk1, active compounds read low 0.97 | locus YJL166W, strain qcr8, active compounds read low 0.974 | locus YJR066W, strain TOR1, active compounds read low 0.962 | locus YKL160W, strain elf1, active compounds read low 0.989 | locus YKR026C, strain gcn3, active compounds read low 0.989 | locus YKR091W, strain srl3, active compounds read low 0.983 | locus YLL001W, strain dnm1, active compounds read low 0.998 | locus YLL026W, active compounds read low 0.996 | locus YLL041C, strain sdh2, active compounds read low 0.98 | locus YLR027C, strain aat2, active compounds read low 0.98 | locus YLR113W, strain HOG1, active compounds read low 0.988 | locus YLR221C, strain rsa3, active compounds read low 0.941 | locus YLR258W, strain gsy2, active compounds read low 0.98 | locus YLR262C, strain YPT6 (second series), active compounds read low 0.962 | locus YLR320W, strain mms22, active compounds read low 0.969 | locus YLR342W, strain FKS1, active compounds read low 0.985 | locus YLR357W, strain rsc2, active compounds read low 0.898 | locus YLR370C, strain arc18, active compounds read low 0.985 | locus YLR384C, strain iki3, active compounds read low 0.993 | locus YML120C, strain ndi1, active compounds read low 0.975 | locus YMR058W, strain fet3, active compounds read low 0.972 | locus YMR125W, strain sto1, active compounds read low 1 | locus YMR129W, active compounds read low 0.97 | locus YMR205C, strain PFK2, active compounds read low 0.998 | locus YMR231W, strain pep5, active compounds read low 0.995 | locus YNL071W, strain lat1, active compounds read low 0.978 | locus YNL183C, strain NPR1, active compounds read low 0.976 | locus YNL209W, strain ssb2, active compounds read low 0.978 | locus YNL248C, strain rpa49, active compounds read low 0.905 | locus YNL322C, strain KRE1 (second series), active compounds read low 0.967 | locus YNR049C, strain mso1, active compounds read low 0.948 | locus YOR001W, strain rrp6, active compounds read low 0.984 | locus YOR070C, strain gyp1, active compounds read low 0.975 | locus YOR080W, strain dia2, active compounds read low 0.973 | locus YOR083W, strain WHI5, active compounds read low 0.983 | locus YOR106W, strain vam3, active compounds read low 0.95 | locus YOR231W, strain MKK1, active compounds read low 0.994 | locus YOR265W, strain rbl2, active compounds read low 0.991 | locus YOR270C, strain vph1, active compounds read low 0.837 | locus YOR290C, strain snf2, active compounds read low 0.949 | locus YPL051W, strain arl3, active compounds read low 0.965 | locus YPL078C, strain atp4, active compounds read low 0.97 | locus YPL106C, strain sse1, active compounds read low 0.948 | locus YPL240C, strain hsp82, active compounds read low 0.994 | locus YPL256C, strain CLN2, active compounds read low 1.01
